An excerpt weighted towards active compounds, which were near 7.5% of everything screened.
FBPA Giardia inh: Giardia lamblia aldolase inhibition; A8B2U2; purified Giardia FBPA; Potency, µM (highest dose often 59.6 µM), most hits filed as inhibitors; actives 0.71% (n = 290,000); AID 2451; note: nearly all actives have a fitted effect of over 55% in size
Target sequence (A8B2U2 whole entry, looked up): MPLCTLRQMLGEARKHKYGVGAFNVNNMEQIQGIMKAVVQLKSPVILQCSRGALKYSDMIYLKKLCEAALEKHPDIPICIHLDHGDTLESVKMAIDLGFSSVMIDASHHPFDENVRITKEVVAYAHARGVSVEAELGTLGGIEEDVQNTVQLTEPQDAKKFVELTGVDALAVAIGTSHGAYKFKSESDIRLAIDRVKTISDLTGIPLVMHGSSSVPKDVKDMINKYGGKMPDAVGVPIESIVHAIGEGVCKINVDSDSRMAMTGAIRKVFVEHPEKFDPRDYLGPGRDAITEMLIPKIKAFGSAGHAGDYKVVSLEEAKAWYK
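40 nM FBPA preincubated 10 min at RT with compound (up to 57.5 uM final), then substrate plus GAPDH/TPI/NAD/arsenate coupling and diaphorase/resazurin added. Fluorescence read after 20 min at RT, 525/598 nm.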
Vaccinia mCherry: vaccinia inhibition (mCherry reporter); Vaccinia virus mCherry reporter infection, fluorescence; Potency, µM (doses to about 36.5 µM), usual class: inhibitors; actives 0.63% (n = 310,000); AID 720579; calls by dose curve; tested in A549 cells; note: nearly all actives have a fitted effect of over 35% in size
FMDV antiviral: foot and mouth disease virus antiviral activity; actives 1.2% (n = 410,000); Potency, µM (highest dose often 57.9 µM), hits mostly inhibitors; FMDV antiviral cell-based qHTS; calls by dose curve; tested in HEK293T cells; note: read-out not given here; nearly all actives have a fitted effect of over 45% in size
HCMV antiviral: inhibitors of human cytomegalovirus; activity change, negative = inhibition, % at 57.5 µM; HFF cells, HCMV-luciferase reporter, 72 h; hits give low values; actives 4.5% (n = 410,000); in the data active = activity change below about -60%; inconclusive = no clear call, values can overlap the other calls; inactive = above about -39%
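Two compound doses tested in HFFs infected with HCMV-luciferase, MOI 1 PFU/cell, 72 h at 37C. Lysate luminescence read with OneGlo; data normalized against buffer-only and 10uM Salinomycin inhibitor controls.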
VACV Venus inh: inhibitors of vaccinia virus (Venus reporter); Vaccinia virus Venus reporter expression, fluorescence; actives 0.46% (n = 330,000); Potency, µM (highest dose often 36.5 µM), usual class: inhibitors; calls by dose curve; tested in A549 cells; note: nearly all actives have a fitted effect of over 30% in size
HCV inh: inhibitors of hepatitis C virus infection; Huh7.5.1 HCVcc-Cre infection, luciferase reporter, 44 h; Potency, µM (highest dose often 41.8 µM), most hits filed as inhibitors; actives 3.4% (n = 340,000)
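After 44 h co-culture of compound, cells and HCVcc-Cre (~0.5 moi), substrate is added for 15 min at room temperature and luciferase measured over 15 sec. Cells were seeded at 1,000/well and pre-cultured 4 h.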
Large screens that a line does not name were inactive. Unless noted, calls come from the whole dose curve; as a rule, active = well fitted curve in the direction sought with a large enough effect; inconclusive = small, poorly fitted or top-dose-only effect, or another doubt; inactive = no such curve, though single readings can be large; an effect the other way counts as inactive or inconclusive.

O=C(CCSc1nc(-c2ccco2)cc(C(F)(F)F)n1)Nc1cccc(O)c1	FMDV antiviral inconclusive (no result: FBPA Giardia inh, HCV inh)
CCN(c1ccc(OC)cc1)S(=O)(=O)c1cc(-c2cc(C)no2)ccc1C(C)C	HCV inh 13µM (no result: Vaccinia mCherry, VACV Venus inh)
CC[N+](CC)(CC)c1ccc(/C=C/c2ccc3ccccc3n2)cc1	none (no result: FBPA Giardia inh, FMDV antiviral, HCMV antiviral, HCV inh)
C=CC[C@@H](CC(=O)N(CCO)Cc1ccccc1)C(=O)N[C@@H](C)COC(=O)[C@@H](CC=C)Cc1ccc(F)cc1	Vaccinia mCherry inconclusive, FMDV antiviral inconclusive, HCV inh inconclusive (no result: FBPA Giardia inh)
O=C(O)c1cc(N=Nc2ccc(-c3ccc(N=Nc4ccc(O)c(C(=O)O)c4)cc3)cc2)ccc1O	none (no result: Vaccinia mCherry, FMDV antiviral, HCMV antiviral, VACV Venus inh, HCV inh)
CCN1C(=O)c2ccccc2Sc2ccc(NC(=O)Cc3ccc(OC)c(OC)c3)cc21	Vaccinia mCherry inconclusive, VACV Venus inh inconclusive (no result: FBPA Giardia inh, HCV inh)
CC(=O)Nc1ccc(S(=O)(=O)O)c2cc(S(=O)(=O)O)c(N=Nc3ccc(N=Nc4ccc(S(=O)(=O)O)cc4)c4ccc(S(=O)(=O)O)cc34)c(O)c12	none (no result: FBPA Giardia inh, FMDV antiviral, HCMV antiviral, HCV inh)
COc1cccc(C(=O)N2CCN(CCCc3ccccc3)CC2)c1OC	FMDV antiviral inconclusive, HCMV antiviral inconclusive, HCV inh 35µM
COc1cccc(-n2cc(C(=O)Nc3cccc(C(F)(F)F)c3)c3ccccc3c2=O)c1	none (no result: FBPA Giardia inh, HCV inh)
COc1cc(OC)c2nc(C)c3c(c2c1)N(c1ccc(O)cc1)CC3	Vaccinia mCherry inconclusive, FMDV antiviral inconclusive, HCMV antiviral -103, VACV Venus inh inconclusive, HCV inh inconclusive
CN(CC(=O)Nc1ccccc1Cl)C(=O)c1cccc(S(=O)(=O)N2CCN(Cc3ccccc3)CC2)c1	FMDV antiviral inconclusive, HCMV antiviral -80, HCV inh inconclusive (no result: FBPA Giardia inh)
COC(=O)NC(/C(C(=O)OC)=C(\C)NCc1ccccc1)c1cccs1 (stereo not given)	none (no result: Vaccinia mCherry, FMDV antiviral, HCMV antiviral, VACV Venus inh, HCV inh)
Cn1c(CC(=O)Nc2ccccc2F)nnc1SCC(=O)NC1=NCCS1	none (no result: FBPA Giardia inh)
C=CCC(=O)NC1CC(C)(C)Cc2c1cnn2-c1ccccc1C (stereo not given)	none
Cc1ccc(OCC(=O)NNc2c3ccccc3nc3ccccc23)cc1	FMDV antiviral inconclusive, HCMV antiviral -95, VACV Venus inh inconclusive, HCV inh 1µM
COc1ccc(Nc2cc(C)nc3ccccc23)cc1	HCMV antiviral inconclusive, HCV inh inconclusive (no result: Vaccinia mCherry, VACV Venus inh)
CCOc1cc(CNc2ccc(N3CCCCC3)cc2)cc(Br)c1OCC(=O)NC(C)(C)C	FMDV antiviral 32µM, HCV inh inconclusive
O=C(CCSc1nc(-c2ccco2)cc(C(F)(F)F)n1)NCc1cccs1	HCV inh 10µM (no result: Vaccinia mCherry)
CC1(C)CC(N2CCCC2)=CC(=[N+]2CCCCCC2)C1	FMDV antiviral inconclusive, HCMV antiviral -98, HCV inh inconclusive (no result: Vaccinia mCherry, VACV Venus inh)
O=C(CNC(c1ccccc1)c1ccccc1)Nc1ccccc1-c1ccccc1	FMDV antiviral inconclusive, HCMV antiviral -71, HCV inh inconclusive
Cc1sc2ncnc(NCc3cccs3)c2c1C	FMDV antiviral 14µM, HCMV antiviral -92, HCV inh 10µM (no result: Vaccinia mCherry, VACV Venus inh)
CC(C)(C)c1csc(NC(=O)c2ccc(Cl)s2)n1	HCMV antiviral inconclusive, VACV Venus inh inconclusive, HCV inh 8.9µM (no result: Vaccinia mCherry)
CN(C)c1cccc(C(=O)N(C)C2CCCN(Cc3ccccc3F)C2)c1 (stereo not given)	HCMV antiviral -71 (no result: Vaccinia mCherry, VACV Venus inh)
CN1C(=O)c2ccccc2Sc2ccc(NC(=O)NCc3ccc(Cl)cc3)cc21	Vaccinia mCherry inconclusive, FMDV antiviral inconclusive, HCMV antiviral -89, VACV Venus inh inconclusive (no result: FBPA Giardia inh, HCV inh)
COc1cccc(OC)c1OCCCCN1CCC(Cc2ccccc2)CC1	FBPA Giardia inh inconclusive, HCV inh 11µM
CC(C)NCC1CCc2cc(CO)c([N+](=O)[O-])cc2N1 (stereo not given)	none
COc1ccc(-c2nc(-c3ccccc3)c(-c3cc([N+](=O)[O-])ccc3C)[nH]2)cc1OC	Vaccinia mCherry inconclusive, HCMV antiviral -80, VACV Venus inh inconclusive, HCV inh 16µM
CC[C@@]1(O)C(=O)OCc2c1cc1n(c2=O)Cc2cc3ccccc3nc2-1	Vaccinia mCherry inconclusive, VACV Venus inh inconclusive (no result: HCMV antiviral, HCV inh)
COc1ccc(CCNC(=O)CCSc2nc(-c3ccco3)cc(C(F)(F)F)n2)cc1OC	HCV inh 5.6µM (no result: Vaccinia mCherry)
CCCCn1c(N)c(N(CC(C)C)C(=O)CCNC(=O)c2ccccc2Cl)c(=O)[nH]c1=O	HCV inh inconclusive (no result: FBPA Giardia inh)
COc1ccc(C2c3ccc(O)cc3Oc3ncn(Cc4ccco4)c(=N)c32)cc1OC (stereo not given)	Vaccinia mCherry inconclusive, HCMV antiviral inconclusive, HCV inh inconclusive
c1ccc(CCNc2c3c(nc4ncnn24)CCC3)cc1	FMDV antiviral inconclusive (no result: HCV inh)
OC[C@@H]1CN(Cc2ccc3c(c2)OCO3)C[C@H](n2cnc3c(NC4CCCC4)ncnc32)O1	none (no result: FBPA Giardia inh, HCV inh)
COc1ccccc1NC(=O)C(=O)N(c1cccnc1)C(C(=O)NC(C)(C)C)c1ccccc1F (stereo not given)	none (no result: Vaccinia mCherry, VACV Venus inh)
COc1ccccc1CCc1nnc(CCC(=O)N(C)Cc2cccc3cnccc23)o1	HCV inh inconclusive
C=CCOc1c(Br)cc(CNc2ccc(NC(=O)C(C)C)c(OC)c2)cc1OCC	FBPA Giardia inh 8.9µM, FMDV antiviral inconclusive
O=C(O)CCc1ncc(C(F)(F)F)cc1Cl	none
CC(C)c1ccc(COC(=O)CN2C(=O)NC3(CCCCC3C)C2=O)cc1 (stereo not given)	HCV inh 14µM (no result: FBPA Giardia inh)
COc1ccc(CCc2nnc(CCC(=O)N(C)Cc3ccnc4ccccc34)o2)cc1	FMDV antiviral inconclusive, HCMV antiviral -64, HCV inh inconclusive
COc1cc2c(c(OC)c1OC)-c1ccc(NCc3ccccc3)c(=O)cc1C(NC(C)=O)CC2 (stereo not given)	HCMV antiviral -80, VACV Venus inh inconclusive (no result: FBPA Giardia inh, HCV inh)
COc1ccc(C2Nc3ccccc3C(=O)N2Cc2ccco2)cc1COc1ccc(NC(C)=O)cc1 (stereo not given)	HCMV antiviral -62, HCV inh inconclusive
COc1cc2c(c(OC)c1OC)-c1ccc(OC)c(=O)cc1[C@H](NC(C)=O)CC2	none (no result: Vaccinia mCherry, FMDV antiviral, HCMV antiviral, VACV Venus inh, HCV inh)
COc1ccc(Nc2cc(C)nc(-n3nc(C)cc3C)n2)cc1Cl	Vaccinia mCherry inconclusive, HCMV antiviral -98 (no result: FBPA Giardia inh, HCV inh)
CC(=O)Nc1ccc(NC(=O)C(C)N(C)CC(=O)Nc2ccccc2Br)cc1 (stereo not given)	HCMV antiviral inconclusive
CCOc1ccccc1-c1nc(CN2CCCN(C(=O)c3ccco3)CC2)c(C)o1	HCMV antiviral -101 (no result: FBPA Giardia inh, HCV inh)
CC1CN(CCS(=O)(=O)c2cc(Cl)ccc2Cl)CC(C)O1 (stereo not given)	Vaccinia mCherry 11µM, HCMV antiviral inconclusive, VACV Venus inh inconclusive
CCCCCCN1C[C@H](n2cc(COC(=O)c3ccccc3)nn2)[C@@H](O)C[C@@H]1c1ccccc1	Vaccinia mCherry inconclusive (no result: FBPA Giardia inh, HCV inh)

Screens as filed in PubChem.
